Assay outcomes (PubChem)
The list is not random: actives were taken first. Their share in the collection is about 2.8%.
IP6K1 inh = IP6K1 kinase inhibition. IP6K1 kinase, ADP-Glo luminescence, 2 h; hits give low values. Q92551. activity change, % (series mostly up to about 58 µM). AID 1645851. 0.81% of 140,000 active; in the data active = activity change below about -25%
Target sequence (Q92551 whole entry, looked up): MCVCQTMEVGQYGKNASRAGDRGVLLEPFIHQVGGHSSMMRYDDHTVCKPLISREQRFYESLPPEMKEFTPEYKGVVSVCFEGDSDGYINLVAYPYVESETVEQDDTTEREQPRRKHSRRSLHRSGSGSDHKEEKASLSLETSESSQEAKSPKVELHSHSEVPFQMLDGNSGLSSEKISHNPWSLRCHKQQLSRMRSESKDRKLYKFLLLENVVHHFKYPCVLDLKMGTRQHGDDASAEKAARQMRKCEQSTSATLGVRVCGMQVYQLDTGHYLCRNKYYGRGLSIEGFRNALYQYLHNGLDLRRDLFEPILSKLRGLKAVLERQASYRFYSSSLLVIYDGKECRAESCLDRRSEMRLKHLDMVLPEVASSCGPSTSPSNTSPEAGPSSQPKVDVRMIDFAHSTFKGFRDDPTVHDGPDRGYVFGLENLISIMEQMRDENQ
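ADP-Glo luminescence measures ADP made by human IP6K1 during a 2 h RT reaction with ATP/IP6 (mix at 1.3 mM/130 uM); top library doses 57.5 and 19.1 uM final.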
KDM5B inh = blocks human KDM5B histone demethylase activity; Q9UGL1; KDM5B demethylase, FDH-coupled NADH fluorescence (FDH is formaldehyde dehydrogenase); Potency, µM (titrated, usually from 57.7 µM), actives largely listed as inhibitors; 2.6% of 220,000 active; AID 1347165; active = well fitted inhibition curve with a large enough effect; inconclusive = small, poorly fitted or top-dose-only effect; inactive = no such curve, though single readings can be large or run the other way; also: nearly all actives have a fitted effect of over 70% in size
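Measured: NADH fluorescence change, 30 min, RT. System: KDM5BΔAP 200 nM final, H3K4me3 peptide, α-KG, Fe(II), ascorbate, NAD⁺ plus FDH, pH 7.5 HEPES. Compounds: titrated, 10 min pre-incubation with enzyme.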
Large screens that a line does not name were inactive.

CC(=O)Nc1cccc(-c2cnc3n[nH]c(-c4ccc(F)cc4C)c3n2)c1	KDM5B inh 35µM
CCN(CC)c1ccc(CNC(=O)c2cc3c(s2)CN(C(C)C)C3)cc1	KDM5B inh inconclusive
COc1ccc(OCCN2CCN(C3CCS(=O)(=O)C3)CC2)cc1 (stereo not drawn)	none (no result: IP6K1 inh)
CC(C)OCCCNC(=O)c1cc(C2CC2)nc2onc(C3CCCN3)c12 (stereo not drawn)	KDM5B inh inconclusive
COC(=O)C(NC(=O)C(Cc1ccc(OCc2ccccc2)cc1)NC(=O)C(CC(C)C)NC(=O)OC(C)(C)C)C(C)O (stereo not drawn)	none (no result: IP6K1 inh)
O=C(c1ccc(Cn2ccnc2)o1)N1CC2CC(C1)[C@H]1CCCC(=O)N1C2 (stereo partly drawn)	none
CCc1ccc(Nc2nnc(Cc3ccc(OC)c(OC)c3)c(=O)[nH]2)cc1	none (no result: IP6K1 inh)
COc1ccccc1CC(=O)NCc1nnc2ccc(-c3ccccc3)nn12	none
CC(=O)N1CCCN(c2ccc(-c3nc(-c4ccccc4F)no3)cn2)CC1	KDM5B inh inconclusive
CCOc1ccccc1C(=O)NCC(=O)N1CCN(c2ccccn2)CC1	KDM5B inh 28µM
CC1(C(=O)NCc2cccnc2)CCc2cnc(NCc3ccccc3)nc21 (stereo not drawn)	KDM5B inh 31.6µM
Cc1ccc(C(=O)NCc2nnc3ccc(-c4ccc(F)cc4)nn23)c(C)c1	KDM5B inh inconclusive
CC(C)(C)C(=O)N[C@H]1CO[C@H]2[C@@H]1OC[C@@H]2Nc1nccc(-c2cccc(F)c2)n1	KDM5B inh inconclusive
Cc1ccc(CSc2ncc(Cl)c(C(=O)Oc3ccccc3F)n2)cc1	KDM5B inh inconclusive
Cc1nc(-c2cn(C3CCCN(C(=O)c4cccc(F)c4)C3)nn2)no1 (stereo not drawn)	none
O=C(c1nc(-c2cccc(C(F)(F)F)c2)c2cnccn12)N1CCN(c2ncccn2)CC1	KDM5B inh 28.2µM
C#CCNC(=O)c1nc(-c2cccc(C(F)(F)F)c2)c2ccccn12	none
CN1CCC2(C1)CN(Cc1ccccc1)c1ccc(C(=O)NC3CC3)cc12 (stereo not drawn)	KDM5B inh 35µM
CC(NC(=O)c1noc(-c2ccc3c(c2)OCO3)n1)c1ccccc1 (stereo not drawn)	none
Cc1cn2nc(C(=O)N3CCCCC3)cc2c(N(C)Cc2ccccc2)n1	KDM5B inh 32µM
O=C(CCC[C@@H]1[C@H]2CCCN3CCC[C@@H](CN1Cc1ccccc1)[C@@H]23)N1CCCC1	none
O=C(c1ccc(F)cc1)N1CCN(c2nnc3ccccn23)CC1	KDM5B inh 28.2µM
O=C(Nc1ccc(Cl)cc1)C1CC(=O)N(c2n[nH]c3cccc(F)c23)C1 (stereo not drawn)	KDM5B inh inconclusive
CNC(=O)c1nn(CC(=O)Nc2ccc(OC)cc2OC)c(=O)c2ccccc12	none (no result: IP6K1 inh)
COC(=O)N/N=C/c1ccccc1OC(C)=O	none (no result: IP6K1 inh)
COc1ccc(OCC(O)CN2CCN(c3ncccn3)CC2)cc1 (stereo not drawn)	none (no result: IP6K1 inh)
O=C1c2cnc(-c3cc4ccccc4o3)nc2OCCN1c1ccccc1	KDM5B inh 22.4µM
COC(=O)[C@@H]1Cc2c([nH]c3ccccc23)[C@H]2C[C@@H](NCCN(C)C)C[C@@H](c3ccc(F)cc3)N21	KDM5B inh 25µM
Cn1ccnc1-c1ccc(N2CCC(CO)(CCOc3ccccc3)CC2)nn1	KDM5B inh 28.2µM
Cc1ccccc1/C=C1\C(=O)Nc2ccc(F)cc21	none (no result: IP6K1 inh)
CN(C)C[C@@H]1CN(c2ccncn2)C[C@H]1NC(=O)c1nccc2ccccc12	none
O=C(NCc1cccs1)c1nc(-c2ccccc2)c2ccccn12	KDM5B inh 11µM
CCN(CC)C(=O)[C@@H]1C[C@H](N)CN1C(=O)c1cc2ccccc2n(C)c1=O	KDM5B inh 32µM
OCCN1CCN(c2ccc(-c3nc(-c4cccc(C(F)(F)F)c4)no3)cn2)CC1	KDM5B inh 28.2µM
O=C(NCc1ccc(F)cc1F)c1noc(-c2ccc3c(c2)OCO3)n1	KDM5B inh inconclusive
Cc1ccc(OCCC2CCN(C(=O)C(C)C)C2)cc1 (stereo not drawn)	none
COc1ccc(-c2ccnc(N[C@H]3CO[C@H]4[C@@H]3OC[C@H]4OC(=O)Nc3cccc(OC)c3)n2)cc1	KDM5B inh inconclusive
O=C(c1ccccc1Cl)N1CCCC2(C1)Nc1cccnc1NC2=NC1CCCC1 (stereo not drawn)	KDM5B inh inconclusive
COCC(=O)n1nc(-c2ccco2)nc1NCc1ccccc1Cl	none
CC1(C)NC(=O)N(CCC(=O)N2CCc3c(nc4cc(-c5ccccc5)[nH]n4c3=O)C2)C1=O	KDM5B inh 28µM
COCCCNC(=O)CCN(CCC(C)C)C(=O)c1ccoc1	none
CC(C)C(=O)N1Cc2ccccc2CC2(CCN(CC3CCNC3)CC2)C1 (stereo not drawn)	none
O=C(O)Cn1ccc2cc(OCCc3cccc(-c4ccc(F)cc4F)c3)cnc21	KDM5B inh 35.5µM
Cc1noc(-c2nc(-c3ccc4c(c3)OCO4)no2)n1	KDM5B inh inconclusive
CSc1cccc(CN(C)C(=O)c2ccc(CCC(C)(C)O)cc2)c1	none
CC(Sc1ccc(C(F)(F)F)cn1)C(=O)NC(c1ccccc1)c1ccccc1 (stereo not drawn)	none (no result: IP6K1 inh)
CN(C)c1cccc(C(=O)NC2CCCN(c3cc(-c4ccc(Cl)cc4)[nH]n3)C2)c1 (stereo not drawn)	KDM5B inh inconclusive
Cc1ccc(OC(C)C(=O)N2CCC(c3nc4ccccc4o3)CC2)cc1C (stereo not drawn)	none (no result: IP6K1 inh)
CN1CCC2(C1)CN(Cc1ccccc1)c1ccc(C(=O)NC3CCC3)cc12 (stereo not drawn)	KDM5B inh inconclusive
N#Cc1ccc(NCc2cc3n(n2)CCCN(C2CCCCC2)C3)nc1	KDM5B inh inconclusive
Cc1cc(CN2CC(N(C)c3ccccc3C)C2)on1	none
Cc1cccc(CNC(=O)c2noc(-c3ccc4c(c3)OCO4)n2)c1	KDM5B inh inconclusive
O=C(Cc1cccs1)N(Cc1cccs1)C1CC1	none (no result: IP6K1 inh)
COC(=O)[C@@H]1Cc2c([nH]c3ccccc23)[C@H]2C[C@@H](NCCCn3ccnc3)C[C@@H](c3ccc(F)cc3)N21	KDM5B inh 13µM
COc1ccccc1C(=O)N1CC(Oc2cccc(-c3nc(-c4ccccc4)no3)c2)C1	KDM5B inh 22.4µM
O=C(NCc1nnc2ccc(-c3ccccc3)nn12)c1ccc[nH]c1=O	KDM5B inh 28.2µM
